# Several values for one entry are separate records, joined by “and”; a condition that tells them apart may be missing. Equal values may be shown once. In all, about 5,500 compounds went through this assay and about 2,000 (36%) were called active. Inconclusive results (about 18%) are left out. Some of the results follow. Values without a mark were called inactive. Rule as the data show it: active = normalized growth mostly below about 0.91 (no sharp cut-off); inconclusive = no clear call, values can overlap the other calls; inactive = mostly above about 0.92.
# Assay: chemical genetic growth profiling, strain panel (AID 1159580);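 also: tested at 20 µM; growth read once vehicle control cultures reached saturation at 30 °C; 1 = growth at the plate median or of vehicle wells; lower values mean less growth of the strain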
# Conditions: S. cerevisiae deletion strains, growth OD
smiles,measurement,setting,value
CC(C)C(C)/C=C/C(C)C1CCC2C3=CC=C4CC(O)CCC4(C)C3CCC21C (configuration not stated),normalized growth,"locus YAL013W, strain DEP1, stronger effect = lower value",0.935
same,normalized growth,"locus YAL021C, strain ccr4, stronger effect = lower value",1
same,normalized growth,"locus YAL026C, strain drs2, stronger effect = lower value",0.856 (active)
same,normalized growth,"locus YAL030W, strain snc1, stronger effect = lower value",0.995
same,normalized growth,"locus YBL061C, strain skt5, stronger effect = lower value",0.996
same,normalized growth,"locus YBR009C, strain hhf1, stronger effect = lower value",0.893 (active)
same,normalized growth,"locus YBR021W, strain FUR4, stronger effect = lower value",0.814 (active)
same,normalized growth,"locus YBR023C, strain chs3, stronger effect = lower value",0.992
same,normalized growth,"locus YBR171W, strain sec66, stronger effect = lower value",1.01
same,normalized growth,"locus YBR229C, strain ROT2, stronger effect = lower value",1.01
same,normalized growth,"locus YBR231C, strain swc5, stronger effect = lower value",1
same,normalized growth,"locus YBR279W, strain paf1, stronger effect = lower value",1
same,normalized growth,"locus YCL011C, strain gbp2, stronger effect = lower value",0.974
same,normalized growth,"locus YCL016C, strain dcc1, stronger effect = lower value",1.01
same,normalized growth,"locus YCL029C, strain bik1, stronger effect = lower value",0.996
same,normalized growth,"locus YCL061C, strain MRC1, stronger effect = lower value",1.01
same,normalized growth,"locus YCL069W, strain vba3, stronger effect = lower value",1.01
same,normalized growth,"locus YCR088W, strain abp1, stronger effect = lower value",1.01
same,normalized growth,"locus YDL005C, strain med2, stronger effect = lower value",0.996
same,normalized growth,"locus YDL035C, strain GPR1, stronger effect = lower value",0.943
same,normalized growth,"locus YDL040C, strain nat1, stronger effect = lower value",1.01
same,normalized growth,"locus YDL074C, strain BRE1, stronger effect = lower value",0.848
same,normalized growth,"locus YDL101C, strain DUN1, stronger effect = lower value",0.965
same,normalized growth,"locus YDL134C, strain PPH21, stronger effect = lower value",0.86 (active)
same,normalized growth,"locus YDL185W, strain tfp1, stronger effect = lower value",1.01
same,normalized growth,"locus YDL192W, strain arf1, stronger effect = lower value",0.959
same,normalized growth,"locus YDR001C, strain nth1, stronger effect = lower value",1.01
same,normalized growth,"locus YDR069C, strain doa4, stronger effect = lower value",0.957
same,normalized growth,"locus YDR101C, strain arx1, stronger effect = lower value",1.02
same,normalized growth,"locus YDR137W, strain rgp1, stronger effect = lower value",0.819 (active)
same,normalized growth,"locus YDR159W, strain sac3, stronger effect = lower value",0.935
same,normalized growth,"locus YDR162C, strain NBP2, stronger effect = lower value",0.732 (active)
same,normalized growth,"locus YDR195W, strain ref2",1.08
same,normalized growth,"locus YDR297W, strain sur2, stronger effect = lower value",0.993
same,normalized growth,"locus YDR318W, strain mcm21, stronger effect = lower value",0.958
same,normalized growth,"locus YDR334W, strain swr1, stronger effect = lower value",1.01
same,normalized growth,"locus YDR335W, strain msn5, stronger effect = lower value",0.958
same,normalized growth,"locus YDR388W, stronger effect = lower value",1
same,normalized growth,"locus YDR392W, strain spt3, stronger effect = lower value",0.635 (active)
same,normalized growth,"locus YDR502C, strain sam2, stronger effect = lower value",0.917 (active)
same,normalized growth,"locus YEL003W, strain gim4, stronger effect = lower value",0.986
same,normalized growth,"locus YEL037C, strain rad23, stronger effect = lower value",0.989
same,normalized growth,"locus YEL061C, strain CIN8 (second series), stronger effect = lower value",1
same,normalized growth,"locus YER015W, strain faa2, stronger effect = lower value",1.01
same,normalized growth,"locus YER016W, strain bim1, stronger effect = lower value",0.987
same,normalized growth,"locus YER110C, stronger effect = lower value",0.996
same,normalized growth,"locus YER111C, strain swi4, stronger effect = lower value",0.982
same,normalized growth,"locus YER155C, strain BEM2 (second series), stronger effect = lower value",0.968
same,normalized growth,"locus YER155C, strain BEM2, stronger effect = lower value",0.975
same,normalized growth,"locus YER167W, strain BCK2, stronger effect = lower value",1.01
same,normalized growth,"locus YFR010W, strain ubp6, stronger effect = lower value",0.992
same,normalized growth,"locus YGL078C, strain dbp3, stronger effect = lower value",0.908 (active)
same,normalized growth,"locus YGL086W, strain mad1, stronger effect = lower value",0.962
same,normalized growth,"locus YGL167C, strain pmr1, stronger effect = lower value",0.998
same,normalized growth,"locus YGL173C, strain kem1, stronger effect = lower value",0.99
same,normalized growth,"locus YGL227W, strain vid30, stronger effect = lower value",0.995
same,normalized growth,"locus YGL240W, strain doc1, stronger effect = lower value",0.928
same,normalized growth,"locus YGL248W, strain PDE1, stronger effect = lower value",0.862 (active)
same,normalized growth,"locus YGL253W, strain hxk2, stronger effect = lower value",0.861 (active)
same,normalized growth,"locus YGR135W, strain pre9, stronger effect = lower value",0.928
same,normalized growth,"locus YGR229C, strain SMI1, stronger effect = lower value",0.831
same,normalized growth,"locus YGR252W, strain gcn5, stronger effect = lower value",0.798
same,normalized growth,"locus YHR013C, strain ard1, stronger effect = lower value",0.972
same,normalized growth,"locus YHR027C, strain rpn1, stronger effect = lower value",0.999
same,normalized growth,"locus YHR030C, strain SLT2, stronger effect = lower value",0.964 and 1.01
same,normalized growth,"locus YHR079C, strain IRE1 (second series), stronger effect = lower value",0.998
same,normalized growth,"locus YHR079C, strain IRE1, stronger effect = lower value",1.01
same,normalized growth,"locus YHR094C, strain hxt1, stronger effect = lower value",1.01
same,normalized growth,"locus YHR129C, strain ARP1, stronger effect = lower value",0.962
same,normalized growth,"locus YHR142W, strain chs7, stronger effect = lower value",0.884
same,normalized growth,"locus YHR200W, strain rpn10, stronger effect = lower value",0.994
same,normalized growth,"locus YIL066C, strain RNR3, stronger effect = lower value",0.97
same,normalized growth,"locus YIL073C, strain SPO22, stronger effect = lower value",0.863
same,normalized growth,"locus YIL125W, strain kgd1, stronger effect = lower value",1.03
same,normalized growth,"locus YIR030C, strain dcg1, stronger effect = lower value",1.01
same,normalized growth,"locus YJL092W, strain hpr5, stronger effect = lower value",1.01
same,normalized growth,"locus YJL095W, strain BCK1 (second series), stronger effect = lower value",0.898 (active)
same,normalized growth,"locus YJL095W, strain BCK1, stronger effect = lower value",0.835 and 1.02
same,normalized growth,"locus YJL115W, strain asf1, stronger effect = lower value",1.01
same,normalized growth,"locus YJL129C, strain trk1, stronger effect = lower value",0.978
same,normalized growth,"locus YJL134W, strain LCB3, stronger effect = lower value",1.01
same,normalized growth,"locus YJL154C, strain vps35, stronger effect = lower value",1.01
same,normalized growth,"locus YJL164C, strain tpk1, stronger effect = lower value",0.905 (active)
same,normalized growth,"locus YJL166W, strain qcr8, stronger effect = lower value",0.86 (active)
same,normalized growth,"locus YJL168C, strain set2, stronger effect = lower value",1.02
same,normalized growth,"locus YJL187C, strain SWE1 (second series), stronger effect = lower value",0.936
same,normalized growth,"locus YJL187C, strain SWE1, stronger effect = lower value",0.989
same,normalized growth,"locus YJR043C, strain POL32, stronger effect = lower value",1.03
same,normalized growth,"locus YJR066W, strain TOR1, stronger effect = lower value",0.921
same,normalized growth,"locus YJR075W, strain HOC1, stronger effect = lower value",0.978
same,normalized growth,"locus YKL009W, strain mrt4, stronger effect = lower value",0.926
same,normalized growth,"locus YKL068W, stronger effect = lower value",1.01
same,normalized growth,"locus YKL085W, strain MDH1 (second series), stronger effect = lower value",1
same,normalized growth,"locus YKL085W, strain MDH1, stronger effect = lower value",1
same,normalized growth,"locus YKL160W, strain elf1, stronger effect = lower value",0.989
same,normalized growth,"locus YKR001C, strain vps1, stronger effect = lower value",0.9
same,normalized growth,"locus YKR026C, strain gcn3, stronger effect = lower value",0.99
same,normalized growth,"locus YKR091W, strain srl3, stronger effect = lower value",0.998
same,normalized growth,"locus YLL001W, strain dnm1, stronger effect = lower value",0.96
same,normalized growth,"locus YLL026W, stronger effect = lower value",0.984
same,normalized growth,"locus YLL041C, strain sdh2, stronger effect = lower value",1.01
same,normalized growth,"locus YLR027C, strain aat2, stronger effect = lower value",0.972
same,normalized growth,"locus YLR039C, strain RIC1, stronger effect = lower value",0.806
same,normalized growth,"locus YLR058C, strain SHM2, stronger effect = lower value",0.946
same,normalized growth,"locus YLR102C, strain apc9, stronger effect = lower value",1.02
same,normalized growth,"locus YLR113W, strain HOG1, stronger effect = lower value",1
same,normalized growth,"locus YLR221C, strain rsa3, stronger effect = lower value",0.938
same,normalized growth,"locus YLR258W, strain gsy2, stronger effect = lower value",0.959
same,normalized growth,"locus YLR262C, strain YPT6 (second series), stronger effect = lower value",0.727 (active)
same,normalized growth,"locus YLR262C, strain YPT6, stronger effect = lower value",0.801
same,normalized growth,"locus YLR268W, strain sec22, stronger effect = lower value",0.968
same,normalized growth,"locus YLR320W, strain mms22, stronger effect = lower value",0.929
same,normalized growth,"locus YLR330W, strain CHS5, stronger effect = lower value",0.844 (active)
same,normalized growth,"locus YLR342W, strain FKS1, stronger effect = lower value",0.997
same,normalized growth,"locus YLR357W, strain rsc2, stronger effect = lower value",1.01
same,normalized growth,"locus YLR370C, strain arc18, stronger effect = lower value",0.989
same,normalized growth,"locus YLR371W, strain rom2, stronger effect = lower value",1.05
same,normalized growth,"locus YLR384C, strain iki3, stronger effect = lower value",0.988
same,normalized growth,"locus YLR418C, strain cdc73, stronger effect = lower value",0.666 (active)
same,normalized growth,"locus YML016C, strain PPZ1, stronger effect = lower value",0.973
same,normalized growth,"locus YML032C, strain rad52, stronger effect = lower value",0.973
same,normalized growth,"locus YML120C, strain ndi1, stronger effect = lower value",0.985
same,normalized growth,"locus YML124C, strain tub3, stronger effect = lower value",1
same,normalized growth,"locus YMR058W, strain fet3, stronger effect = lower value",0.956
same,normalized growth,"locus YMR078C, strain ctf18, stronger effect = lower value",1
same,normalized growth,"locus YMR125W, strain sto1, stronger effect = lower value",1.01
same,normalized growth,"locus YMR205C, strain PFK2, stronger effect = lower value",0.937
same,normalized growth,"locus YMR223W, strain ubp8, stronger effect = lower value",0.941
same,normalized growth,"locus YMR231W, strain pep5, stronger effect = lower value",0.998
same,normalized growth,"locus YMR307W, strain GAS1, stronger effect = lower value",0.797
same,normalized growth,"locus YNL067W, strain RPL9B, stronger effect = lower value",0.924
same,normalized growth,"locus YNL071W, strain lat1, stronger effect = lower value",0.773 (active)
same,normalized growth,"locus YNL128W, strain TEP1, stronger effect = lower value",0.994
same,normalized growth,"locus YNL153C, strain GIM3, stronger effect = lower value",0.966
same,normalized growth,"locus YNL183C, strain NPR1, stronger effect = lower value",0.951
same,normalized growth,"locus YNL209W, strain ssb2, stronger effect = lower value",1
same,normalized growth,"locus YNL233W, strain BNI4, stronger effect = lower value",0.887
same,normalized growth,"locus YNL248C, strain rpa49, stronger effect = lower value",0.939
same,normalized growth,"locus YNL250W, strain rad50, stronger effect = lower value",0.952
same,normalized growth,"locus YNL271C, strain bni1, stronger effect = lower value",0.979
same,normalized growth,"locus YNL298W, strain CLA4, stronger effect = lower value",0.977
same,normalized growth,"locus YNL307C, strain MCK1, stronger effect = lower value",0.774 (active)
same,normalized growth,"locus YNL322C, strain KRE1 (second series), stronger effect = lower value",0.996
same,normalized growth,"locus YNR049C, strain mso1, stronger effect = lower value",0.998
same,normalized growth,"locus YNR052C, strain pop2, stronger effect = lower value",0.952
same,normalized growth,"locus YOL012C, strain htz1",1.19
same,normalized growth,"locus YOL147C, strain pex11, stronger effect = lower value",0.996
same,normalized growth,"locus YOR001W, strain rrp6, stronger effect = lower value",0.996
same,normalized growth,"locus YOR061W, strain CKA2, stronger effect = lower value",0.933
same,normalized growth,"locus YOR069W, strain VPS5, stronger effect = lower value",0.98
same,normalized growth,"locus YOR070C, strain gyp1, stronger effect = lower value",0.976
same,normalized growth,"locus YOR080W, strain dia2, stronger effect = lower value",1.02
same,normalized growth,"locus YOR083W, strain WHI5, stronger effect = lower value",0.991
same,normalized growth,"locus YOR106W, strain vam3, stronger effect = lower value",0.889
same,normalized growth,"locus YOR136W, strain idh2, stronger effect = lower value",0.962
same,normalized growth,"locus YOR144C, strain elg1, stronger effect = lower value",1
same,normalized growth,"locus YOR184W, strain ser1, stronger effect = lower value",0.952
same,normalized growth,"locus YOR231W, strain MKK1, stronger effect = lower value",0.995
same,normalized growth,"locus YOR265W, strain rbl2, stronger effect = lower value",1.01
same,normalized growth,"locus YOR270C, strain vph1, stronger effect = lower value",0.681 (active)
same,normalized growth,"locus YOR290C, strain snf2, stronger effect = lower value",0.929
same,normalized growth,"locus YOR316C, strain cot1, stronger effect = lower value",1
same,normalized growth,"locus YPL051W, strain arl3, stronger effect = lower value",0.995
same,normalized growth,"locus YPL078C, strain atp4, stronger effect = lower value",0.957
same,normalized growth,"locus YPL106C, strain sse1, stronger effect = lower value",1.12
same,normalized growth,"locus YPL240C, strain hsp82, stronger effect = lower value",1.01
same,normalized growth,"locus YPL256C, strain CLN2, stronger effect = lower value",1.02
same,normalized growth,"locus YPR119W, strain clb2, stronger effect = lower value",1.02
same,normalized growth,"locus YPR141C, strain kar3, stronger effect = lower value",1.01
same,normalized growth,"locus YPR163C, strain tif3, stronger effect = lower value",0.828 (active)
same,normalized growth,"locus YPR167C, strain met16, stronger effect = lower value",0.956
same,normalized growth,"strain wtn01, stronger effect = lower value",0.969

# From PubChem BioAssay AID1159580 (chemical genetic matrix, 2015)
